Experimental data as given in PubChem BioAssay AID1963576 (National Center for Advancing Translational Sciences (NCATS), 2024).
In all, about 46,000 compounds went through this assay and about 60 (0.1%) were called active. Roughly 3% stayed inconclusive and do not appear here. The list comes from a sample in which actives are over-represented; it also holds similar structures and randomly drawn compounds. Unmarked numbers belong to inactive results. Calls follow the shape of the dose curve; as a rule, active = well fitted inhibition curve with a large enough effect; inconclusive = small, poorly fitted or top-dose-only effect; inactive = no such curve, though single readings can be large or run the other way.

Test: Primary qHTS assay for Inhibitors of ovarian cancer metastasis using an organotypic tumor microenvironment (TME) model. Also: nearly all actives have a fitted effect of over 65% in size.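 As to Potency: count of GFP cancer cells still attached after washing and fixation.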
Settings: SKOV3ip1-GFP adhesion/invasion on 3D omental model, fluorescence; series mostly up to 45.8 µM; activity change, negative = inhibition: at the top concentration
From the text: PI: Ernst Lengyel MD., Ph.D. Department of Obstetrics and Gynecology, Section of Gynecologic Oncology University of Chicago Medicine, Chicago, Illinois. The tumor microenvironment (TME) is a key determinant of metastatic efficiency. We performed a quantitative high-throughput screen (qHTS) of diverse medicinal chemistry tractable scaffolds (44,420 compounds) and pharmacologically active small molecules (386 compounds) using a layered organotypic, robust assay representing the ovarian cancer metastatic TME. This 3D model contains primary human mesothelial cells, fibroblasts, and extracellular matrix, to which fluorescently labeled ovarian cancer cells are added. Initially, 100 compounds inhibiting ovarian cancer adhesion/invasion to the 3D model in a dose-dependent manner were identified. Of those, eight compounds were confirmed active in five high-grade serous ovarian cancer cell lines and were further validated in secondary in vitro and in vivo biological assays. […] Specifically, NCGC00117362 and PP-121 inhibited ovarian cancer adhesion, invasion, and proliferation, whereas milciclib inhibited ovarian cancer invasion and proliferation. […] To evaluate the clinical potential of NCGC00117362, structure - activity relationship studies were performed. […] The three compounds identified have promise as therapeutics for prevention and treatment of ovarian cancer metastasis.
PROTOCOL TABLE (as described by Inglese J, Shamu CE and Guy RK. 2007) SEQUENCE No. (e.g., 1, 2, 3, etc.); […] (e.g., Cells, Incubation, Reagent, etc.); VALUE; DESCRIPTION. 1; Cells; 4 uL; primary human omental fibroblast, black, clear bottom, low base, 1536-well Aurora assay plate. 2; Incubation; 48 hr; 37C. 3; Cells; 3 uL; 1,200 SKOV3ip1-GFP cells. 4; Compounds; 23nL; acoustic dispenser. 5; Incubation; 2 hr; room temperature. 6; Incubation; 16 hr; 37C. 7; Wash; 5 uL; 1x PBS. 8; Fixing; 5 uL; 4% paraformaldehyde (PFA). 9; Incubation; 15 min; room temperature 10; Wash, 5 uL; 1x PBS. 11; Detection; Fluorescence, excitation filter 488 nm, emission filter 509 nm. NOTES (numbers refer to Sequence numbers above) 1. For the 1,536-well format, 40 primary human omental fibroblasts and 400 mesothelial cells were seeded with 0.02 µg fibronectin and 0.02 µg collagen type I in 4 µL of growth media (2.3 mm2; Supplementary Fig. S1A). 2. Assay plates were incubated for 48 hours at 37 C. 3. After incubation, 1,200 SKOV3ip1-GFP were seeded in 3 µL of serum-free media (growth media minus FBS) on top of primary human omental cells. 4. Compounds or controls were added to each well immediately after the addition of the cancer cells. Compounds were screened in four doses (0.36-46 µmol/L), and the plates contained the positive control (Tomatine) in eight doses (0.035-75 µmol/L) and DMSO (equal volume controls) 5 - 6. The plates were incubated at room temperature for 2 hours and then at 37 degrees C for 16 hours. 7 - 10. Following incubation, the media were aspirated and each well washed with PBS (5 µL) and then fixed with 4% paraformaldehyde (PFA; 5 µL). After 15 minutes, the PFA solution was aspirated, PBS (5 µL) was added. 11. The number of GFP-labeled cells analyzed using a fluorescent cytometer TTP LabTech Acumen eX3 using 488 nm excitation filter and 509 nm emission filter. Data was normalized to the DMSO treated for negative and Tomatine treated wells for positive control. REFERENCES: Inglese J, Shamu CE and Guy RK, Reporting data from high throughput screening of small molecule libraries, Nature Chemical Biology, 2007, 3(8): 438-441. doi.org/10.1038/nchembio0807-438. Yasgar A, Shinn P, Jadhav A, Auld DS, Michael S, Zheng W, Austin CP, Inglese J and Simeonov A, Compound Management for Quantitative High-Throughput Screening. J. Assoc. Lab. Auto., 2008, 13: 79-89. doi: 10.1016/j.jala.2007.12.004.
Potency is read from the fitted curve at half-maximal effect.

SMILES	activity change, negative = inhibition	outcome	Potency
CCOC(=O)C1CCC(CN(Cc2ccc(OC)cc2)S(=O)(=O)c2ccc(F)c(C(=O)Nc3cc(C)ccc3C)c2)CC1 (stereo unspecified)		inactive	
CC(C)(C)c1[nH]cnc1C=c1[nH]c(=O)c(=Cc2ccccc2)[nH]c1=O	0.182% [at 92.2 µM]		
COc1ccc2c(c1)CCc1c(C(=O)Nc3cc(C)ccc3O)noc1-2		inactive	
CCOc1ccc(NC(=O)c2cc3c(=O)n(Cc4cccs4)ccc3nc2C)cc1	2.81%		
COc1ccc(C(=O)CSc2c(C(C)C)cnc3c2c(=O)n(C)c(=O)n3C)cc1		inactive	
Cc1ccc(NC(=O)Cn2cnc3nc4c(cc3c2=O)CCCC4)cc1Cl	-18.1%		
CCOc1ccccc1NC(=O)Cn1c(=O)n(-c2cccc(C)c2)c(=O)c2c1c1cc(OC)ccc1n2C	6.79%		
COc1cc(NC(=O)c2nn(-c3ccc(C)cc3)c(=O)c3c2c2ccccc2n3C)cc(OC)c1OC	2.39%		
CCN(Cc1ccccc1)C(=O)CCS(=O)(=O)c1ccc2c(c1)oc(=O)n2C	8.58%		
COc1ccc2oc(=O)c(-c3cn4c(n3)sc3cc(OC)ccc34)cc2c1		inactive	
CCOC(=O)c1ccccc1NC(=O)c1sc2nc(-c3ccc(F)cc3)cn2c1C		inactive	
Cc1ccc(C)c(Nc2nnc(-c3ccc(C)c(S(=O)(=O)N4CCCCC4)c3)c3ccccc23)c1	-1.28%		
CCCCS(=O)(=O)c1oc(-c2cccs2)nc1S(=O)(=O)c1ccccc1			2.51 µM (active)
COc1ccc(CCNCc2c(C(=O)O)c(C)n(Cc3cccc(C)c3)c2C)cc1OC	-2.02%		
COc1ccc(NC(C)=O)cc1NC(=O)CN1CCN(c2ccc(F)cc2)CC1	3.17%		
CCN(CC)CCNC(=O)c1c(C)[nH]c(C=C2C(=O)Nc3ccc(F)cc32)c1C	-23.8% [at 92.2 µM]		
Cc1cccc(S(=O)(=O)c2cn(Cc3ccccc3)c3cc(N4CCOCC4)c(F)cc3c2=O)c1		inactive	
CSc1oc(-c2cccs2)nc1S(=O)(=O)c1ccc(Br)cc1	-2.14%		
COc1cccc(C(=O)NC(=O)Nc2ccc(-c3cc(C(F)(F)F)nn3-c3ccccc3)cc2)c1	-6.28%		
Cc1cc(O)c(C(c2ccccc2)N2CCN(c3ccccc3F)CC2)c(=O)n1Cc1ccco1 (stereo unspecified)	-0.378%		
Cc1ccc(C)c(CNC(=O)c2cc3ccccn3n2)c1	-2.96%		
COc1ccccc1CNC(=O)c1ccc(-n2c(C)cc3c2CCCC3)cc1	2.22%		
Cc1cccc(CCNC(=O)c2ccc3c(c2)nc2n3CCC(C)C2)c1 (stereo unspecified)	-15%		
COc1ccccc1-c1cc2nc(C)c(CCC(=O)NC3CCCCC3)c(C)n2n1	-9.62%		
Cc1ccc(-c2cc(N)n(Cc3cccc(Cl)c3)n2)cc1		inactive	
CN1CCN(c2oc(-c3ccc(COc4ccc(Cl)cc4)o3)nc2C#N)CC1	3.31%		

SMILES	activity change, negative = inhibition	outcome	Potency
COc1cc(Cl)cn2c(-c3cccc(NC4CNC4)n3)cnc12	6.77%		
Cc1n[nH]c(C)c1S(=O)(=O)N1CCCC(C(=O)Nc2ccc(Br)cc2)C1 (stereo unspecified)		inactive	
CCOC(=O)C1CCCN(S(=O)(=O)c2cc(-c3cc(C)no3)ccc2OC)C1 (stereo unspecified)	-0.925%		
CCOC(=O)c1c(NC(=O)c2cc(CC)on2)sc(C(C)=O)c1C	8.82%		
Cc1ccc(Cl)cc1NC(=O)NC1COc2ccccc2C1 (stereo unspecified)	-3.78%		
CC(=O)O[C@]1(C(C)=O)CC[C@@H]2[C@@H]3C[C@H](C)C4=CC(=O)CC[C@]4(C)[C@H]3CC[C@@]21C	20%		
Cc1ccccc1-c1nc2cc(NC(=O)c3cccc(OCCC(C)C)c3)ccc2o1	1.04%		
Cc1ccc(Nc2nc3ccccc3nc2-n2nc(C)cc2C)c(Cl)c1		inactive	
CCCOc1ccc(NC(=O)CC2C(=O)N(c3ccccc3)C(=O)N2Cc2ccco2)cc1 (stereo unspecified)	2.15%		
O=C(CSCc1cnn(-c2ccccc2)c1-n1cccc1)NCc1ccccc1Br	0.114%		
Cc1cc(C)c2oc(C(=O)Nc3c(C(=O)Nc4ccccc4)oc4ccccc34)cc(=O)c2c1	-0.148%		
Cc1ccc2nc(COc3ccc(NC(=O)COc4ccccc4F)cc3)cc(=O)n2c1		inactive	
COc1ccc(Cn2cc(C(=O)c3ccc(C)cc3)c(=O)c3cc(OC)c(OC)cc32)cc1	-5.32%		
Cc1ccc(C(=O)Nc2cc3c(cc2N2CCCC2)n(C)c(=O)c(=O)n3C)cc1	6.74%		
Cn1ccc2cc(S(=O)(=O)N3CCCC(C(=O)NCc4ccccc4F)C3)ccc21 (stereo unspecified)	-6.3%		
Cc1ccc(CSc2oc(-c3cccs3)nc2S(=O)(=O)c2ccc(C)cc2)cc1	2.23%		
Cc1ccc(C)c(N2CCN(C(=O)CCc3c(C)nc4c(c3C)c(=O)n(C)c(=O)n4C)CC2)c1	-15.3%		
Cc1cccc(NC(=O)CN(c2ccc(C(C)C)cc2)S(=O)(=O)c2c(C)nn(C)c2C)c1C	-7.12%		
COc1ccc(NC(=O)COCc2cc(-c3ccco3)on2)cc1		inactive	
COC(=O)c1ccc(OC)c(Cn2c(=O)n(Cc3ccccc3)c(=O)c3c2c2cc(OC)ccc2n3C)c1	0.627%		
COc1ccc(C2(C#N)CCC(C(=O)O)CC2)cc1OC1CCCC1 (stereo unspecified)	9.33%		
Cc1ccc(Cn2c(CNC(=O)Cc3cccc(C)c3)nc3cccnc32)cc1		inactive	
COc1ccc(CCNC(=O)C(=O)NCC(c2ccco2)S(=O)(=O)c2cccs2)cc1OC (stereo unspecified)	12%		
O=C(CSc1cn(CC(=O)N2CCOCC2)c2ccccc12)Nc1ccccc1		inactive	
O=[N+]([O-])c1cc(-c2nc(-c3ccccc3)no2)ccc1NCc1ccco1	6.86%		
